Results: PubChem BioAssay AID1347426 (Functional Genomics Laboratory (NCATS/FGL), 2020)
In all, about 31,000 sequences went through this assay and about 1,400 (4.5%) were called active. Shown is part of a subset that was picked to be rich in actives. Values without a mark were called inactive.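 How the source made its calls: active means median seed-adjusted z-score above 1 or below -1; inactive means the rest.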

Assay: Novel Modifiers of Survival Motor Neuron (SMN) Protein: Gene Identification via Genome-wide siRNA Screen
Conditions: HEK293T SMN2-luciferase reporter, siRNA knockdown, 72 h; actives lie on both sides
From the text: Spinal muscular atrophy (SMA) is the most common neuromuscular autosomal recessive disorder and one of the leading genetic causes of infant death. SMA results from mutations inducing loss of function or deletion in the survival of motor neuron-1 gene (SMN1), leading to deficiency of the survival motor neuron (SMN) protein. Although a second nearly identical gene, SMN2, is retained in humans, its expression primarily produces an aberrantly spliced isoform that is largely unstable and quickly degraded. We performed a genome-wide RNAi screen using a cell-based reporter assay to identify genes and pathways that modulate SMN protein stability. The screen identified over 200 genes that led to the greatest increase or decrease in luciferase expression.
Using HEK293T cells stably expressing a luciferase reporter that combines the promoter and splicing based cassettes in tandem with the major portion of the native SMN2 cDNA with luciferase, we performed a genome-wide RNAi screen to identify modulators of SMN protein levels. Luciferase is expressed when full-length SMN protein is generated with luminescence signal proportional to SMN protein levels. Our luciferase-based reporter assay was used to screen Ambion Silencer Select Human Druggable Genome siRNA library (10418 genes, 3 unique siRNAs per gene) using lipid-based reverse transfection.
Briefly, 1 pmol of each siRNA was spotted to a well of a 384-well plate (Corning, Corning, NY) and 20 microL of serum-free DMEM containing […] of Lipofectamine RNAiMax (Life Technologies, Carlsbad, CA) was then added to each well. Transfected cells were maintained at 37 degrees C in 5% CO2 for 72 hours, 20 microL of ONE-Glo Reagent (Promega) was added to wells for luciferase quantification. Raw luminescence reads were normalized to Ambion(R) Silencer(R) Negative Control #2 siRNA, then log10 transformed. A robust statistical measure of median absolute deviation (MAD) to standardize siRNA activities from each screen. Common Seed Analysis was used to help prioritize clean hits as opposed to those appearing to arise from seed based off-target effects. Candidate modulators were defined as the genes having a MAD score greater than 1.0 or less than -1.0.
For GUACAGACCUGAGAAUUCUTT against CTSL2, the median seed-adjusted z-score was -1.04 (active). With GGUUGUUGCUGAUAGAGAATT against DPH5 the median seed-adjusted z-score was 0. In the case of GCCGCCAAGUAAAGCCUUATT against HSPB1, the median seed-adjusted z-score is reported as 0.693. Work on CAUAGACUCUUACACCACATT against SC4MOL yielded a median seed-adjusted z-score of -0.0194. In the case of GACGACCAAUUAUAGUUUATT against ZRANB1, the median seed-adjusted z-score is reported as -0.347. For CCUUUAUGCCUGAUCCUCATT against SULT1C3, the median seed-adjusted z-score was -0.731. Sequence GAGCAUUAUGUUACACCAATT against TTC6 has a median seed-adjusted z-score of 0.234. CGAGGACACUCAAACGGAUTT against TAF7L showed a median seed-adjusted z-score of -0.14. CCACGUAACUAUCAUAAGATT against TLL1 showed a median seed-adjusted z-score of 0.396. With GCAGUUCACCCAUCCAGUATT against THY1 the median seed-adjusted z-score was -1.1 (active). With GAUGAUGACUUACAUAGAATT against TRRAP the median seed-adjusted z-score was -1.25 (active). Sequence CAGUGGUAAGAAAGAGAAATT against NRCAM has a median seed-adjusted z-score of -0.0304. For GAAUGAAAUCAGAGUAUAATT against RNF125, the median seed-adjusted z-score was 0.204. In the case of CUACUCAACAGACAUAAUATT against TRIP13, the median seed-adjusted z-score is reported as 1 (active). Work on CCAAGUUUAUAUCAUAUUATT against GNG4 yielded a median seed-adjusted z-score of -0.188. Sequence GAGUCAACAAUGGACAUUUTT against KLHL1 has a median seed-adjusted z-score of 0.067. For CCCUGACUCUUGGAUAUGATT against MEOX1, the median seed-adjusted z-score was 0.0171. CUACCUUACUUUAACAUUATT against KCNS3 showed a median seed-adjusted z-score of 0.103. Work on GAAGGAUGGGUGGACGUAATT against NALCN yielded a median seed-adjusted z-score of -0.266. For GAGACAGCCUGAUGGAGAATT against STC1, the median seed-adjusted z-score was -1.36 (active). For GGAACGCAGUCGGAUCUCATT against RHOU, the median seed-adjusted z-score was -1.44 (active). ACAUGUGGGUGACGGUUUUTT against SRM gave a median seed-adjusted z-score of 0. For CGAUUACGCUUCAGAGAUATT against PTP4A2, the median seed-adjusted z-score was -1.45 (active). For CGCAUUGCUUACUUACAAATT against PCDHA10, the median seed-adjusted z-score was 0.0404. CCACCAGCGUGAUCAUUGUTT against GALNT6 showed a median seed-adjusted z-score of -0.287. CAGAUGACUUCAGAACCAATT against KRT33B gave a median seed-adjusted z-score of 0.04. In the case of GCCCUGACAUUUCCCGAAATT against FOXJ2, the median seed-adjusted z-score is reported as -0.627. GGCUAUGCAGGUCCACUGUTT against DDR1 gave a median seed-adjusted z-score of -0.166. In the case of GAACUAUGCUAUACCAGAATT against IQCH, the median seed-adjusted z-score is reported as 0. For GCAUAUUCCGGUGAUAACUTT against RAB6C, the median seed-adjusted z-score was -1.08 (active). GGAAUACUCAGAUCGGGAATT against MAP3K3 showed a median seed-adjusted z-score of -0.182. In the case of GGACCGUGUUCUUUACGUATT against NDUFAB1, the median seed-adjusted z-score is reported as -0.282. For GUUUACCUCUGGAUACACUTT against SNRPD1, the median seed-adjusted z-score was -2.97 (active). GCAUUGCAGAGAACCGACATT against METTL7A showed a median seed-adjusted z-score of 0.278. GCAUUUCCCAAGACGUGGATT against ZFYVE28 showed a median seed-adjusted z-score of 0.0678. For AACAGUAUCUUUCAGAAUATT against TMPRSS5, the median seed-adjusted z-score was 1.25 (active). Sequence GGAUCGUGGUUGCAGGGAUTT against DNASE1 has a median seed-adjusted z-score of -0.35. Sequence GGAGGAUAGCAGCAGAAGATT against ATP5I has a median seed-adjusted z-score of -0.871. In the case of GGACACUAUAAGAAAGGAATT against FNTA, the median seed-adjusted z-score is reported as 1.04 (active). GGAUGAUCGAGACCAGUUUTT against XPO4 gave a median seed-adjusted z-score of 0.616. Sequence GUUUGUGACUGUAACCAUUTT against CTBP1 has a median seed-adjusted z-score of 0.105. CGUCAAAUUUUUGCACAAATT against GPR176 showed a median seed-adjusted z-score of 0.0782. In the case of CCAAAUACAUCGCAUUAGATT against GTPBP4, the median seed-adjusted z-score is reported as 1.01 (active). CGACUACUACUACCCUGAUTT against CCR8 gave a median seed-adjusted z-score of -0.206. In the case of GUUGAGCCCUUGUAUAUUATT against UBE2C, the median seed-adjusted z-score is reported as 0. With CGGAAGGACAGACAAGUAATT against SIGLEC9 the median seed-adjusted z-score was 0. With GCAUCGAGAUCCACGAAGATT against PITPNM3 the median seed-adjusted z-score was -0.0378. Sequence CCUACAGCAGUGUCUAUGATT against EIF3C has a median seed-adjusted z-score of 0.56. GCUUGAGAACUACCAGGUUTT against TAL2 gave a median seed-adjusted z-score of -0.395. CCAGCCGUGUUGUAGCUAATT against S100B showed a median seed-adjusted z-score of 0.862. With GCAUAGGCCCAGUAACUUATT against SLC25A34 the median seed-adjusted z-score was -0.256. GUUGUGGUCUGAUCAGUUATT against TUBA1A showed a median seed-adjusted z-score of 0.284. GGUAAAGAAUUCUCCGGAATT against FUS gave a median seed-adjusted z-score of 0.92. In the case of ACCCUGCUAUACUCCCUAUTT against MAPKAPK3, the median seed-adjusted z-score is reported as -0.506. Work on GGAAACUCGUCGUUCAAUATT against IL13RA1 yielded a median seed-adjusted z-score of 0.269. For GGAGUAACUGAGAUAGAAATT against AGPAT3, the median seed-adjusted z-score was 0. Sequence GGCUGAUUACGUUCGGGAATT against MYL2 has a median seed-adjusted z-score of -0.0369. For GAAUCCACCUUCGACCUGATT against HMX1, the median seed-adjusted z-score was 1.3 (active). In the case of GCCCUAAACCUGCCGGAAATT against EVX1, the median seed-adjusted z-score is reported as 1 (active). CGUGAUUGACUAUGAGGAATT against GRM6 showed a median seed-adjusted z-score of -0.0544. For GGUCAUGAUUGCUAUCCUUTT against TAAR9, the median seed-adjusted z-score was -1.07 (active). For GGCUUUUGCCCUAUCCAUUTT against WNK4, the median seed-adjusted z-score was 0.385. CAGGCUCACUCGCAAAGAATT against USP31 gave a median seed-adjusted z-score of -0.755. For GCAGAGACACCUUGAAGUATT against GAD1, the median seed-adjusted z-score was 0.101. GGGCAUGUUUCGUACCGUUTT against MYH10 showed a median seed-adjusted z-score of 0.0877. For GACUUACCUUCUGAGCAUATT against ZNF792, the median seed-adjusted z-score was 0. Work on CAAUGGACAGAAUACACUUTT against ZNF614 yielded a median seed-adjusted z-score of 0.0971. GGUUGAAGCUUACUCCGGATT against DHX9 gave a median seed-adjusted z-score of -0.687. In the case of CAACUAUAGUGCUCCCAGUTT against ZFP36L1, the median seed-adjusted z-score is reported as -0.933.
